Screening results as filed in PubChem BioAssay.
Shown are actives, neighbours in structure and some others; about 3.8% of the full set was active somewhere.
TrxR1 substrate = is turned over as a substrate by rat TrxR1; purified TrxR1 substrate turnover, NADPH consumption readout; AID 588456; Potency, µM (series often up to 114 µM), inactives show top-dose activity change, negative = substrate turnover; hit rate 0.01% among 390,000; further: nearly all actives have a fitted effect of over 50% in size
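Rat TrxR1, dispensed at 90 nM, was prereduced with 400 uM NADPH (final) for 5 min at ~22 deg C, then incubated with compound 15 min before 400 uM selenite. A first-read NADPH fluorescence drop versus no-compound background flagged substrates.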
VDR inh = vitamin D3 receptor (human) inhibition. VDR-SRC2-3 peptide fluorescence polarization, 2 h. Potency, µM, without a hit: max response, negative = inhibition, usual class: inhibitors. AID 504847. P11473. hit rate 0.93% among 400,000
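Fluorescence polarization assay measuring small-molecule disruption of VDR binding to the coregulator peptide SRC2-3. Compounds were pin-transferred (23 nl) into the reagent mix and incubated 2 h at room temperature before reading.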
rTrxR1 inhibitor = rat TrxR1 inhibition; O89049; hit rate 1% among 390,000; Potency, µM (highest dose often 114 µM), inactives show top-dose activity change, negative = inhibition, usual class: inhibitors; recombinant rTrxR1, NADPH fluorescence consumption, selenite substrate; further: nearly all actives have a fitted effect of over 65% in size
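Rat TrxR1 (90 nM in the dispensed reagent) was pre-reduced with 400 uM NADPH for 5 min at room temperature, then incubated with compound for 15 min. After 400 uM selenite was added, NADPH fluorescence (Ex 340/Em 450 nm) was followed for 8 min.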
KAT2A inh = inhibitors of human GCN5L2 histone acetyltransferase; Q92830; GCN5L2 HAT assay, ThioGlo1 CoA-SH fluorescence; Potency, µM (top dose mostly 58.9 µM), inactives show at the top dose activity change, negative = inhibition, hits mostly inhibitors; hit rate 0.21% among 390,000; AID 504327
Target sequence (Q92830 whole entry, looked up): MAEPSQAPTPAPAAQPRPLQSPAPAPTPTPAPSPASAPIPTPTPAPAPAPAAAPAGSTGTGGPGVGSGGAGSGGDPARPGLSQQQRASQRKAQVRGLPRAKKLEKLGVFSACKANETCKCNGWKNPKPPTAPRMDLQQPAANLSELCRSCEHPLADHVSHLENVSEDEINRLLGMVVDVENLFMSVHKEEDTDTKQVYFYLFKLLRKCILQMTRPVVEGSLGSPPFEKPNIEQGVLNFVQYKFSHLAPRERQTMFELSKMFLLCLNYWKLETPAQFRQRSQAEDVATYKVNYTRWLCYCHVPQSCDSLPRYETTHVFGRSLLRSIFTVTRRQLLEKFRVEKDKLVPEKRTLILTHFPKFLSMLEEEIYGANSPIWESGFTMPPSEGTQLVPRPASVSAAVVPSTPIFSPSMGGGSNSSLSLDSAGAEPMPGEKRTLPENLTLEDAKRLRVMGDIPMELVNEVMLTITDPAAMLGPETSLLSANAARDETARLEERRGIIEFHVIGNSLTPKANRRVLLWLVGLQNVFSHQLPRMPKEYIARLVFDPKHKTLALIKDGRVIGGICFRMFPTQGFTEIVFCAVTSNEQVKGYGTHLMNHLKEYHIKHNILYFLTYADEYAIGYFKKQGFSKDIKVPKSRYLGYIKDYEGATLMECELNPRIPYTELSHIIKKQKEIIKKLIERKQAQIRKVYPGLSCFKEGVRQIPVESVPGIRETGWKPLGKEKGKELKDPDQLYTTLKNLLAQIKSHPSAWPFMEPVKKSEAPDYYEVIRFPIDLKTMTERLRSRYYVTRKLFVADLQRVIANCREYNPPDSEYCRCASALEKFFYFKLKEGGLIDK
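GCN5L2 (20nM final) in 50mM HEPES, 0.1mM EDTA pH 7.5, 0.01% Tween-20 was preincubated 15 min at room temperature with compound, then given ThioGlo1 (50uM), H3(1-25) peptide (75uM) and acetyl-CoA (70uM); CoA-thiol fluorescence (Ex340/Em540) was read at 0 and 20 min.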
GLS inh = inhibitors of human glutaminase (GLS) | AID 624170 | hit rate 0.21% among 410,000 | GLS enzymatic activity, qHTS titration | Potency, µM (highest dose often 45.5 µM), inactives show at the top dose activity change, negative = inhibition, hits mostly inhibitors
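hKGA; 45 mM KH2PO4 pH 8.2 + 0.02% Tween-20; cpd via pin tool; 1 mM Gln soln; GluOx/HRP/Amplex Red; RT 30 min; fluor. t0 & final.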
Sfp PPTase inh = inhibitors of Bacillus subtilis Sfp phosphopantetheinyl transferase; Potency, µM, without a hit: largest response in the series, negative = inhibition, most hits filed as inhibitors; Q9F4F7; Biochemical Sfp PPTase activity, qHTS; hit rate 3.5% among 310,000;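 further: the enzyme is Sfp with the accession as filed and its product quenches rhodamine fluorescence; 0% = enzyme reaction without inhibitor and -100% = no enzyme wells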
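Compounds were incubated with enzyme (final 15 nM) for 15 min at room temperature before substrate addition started the reaction. Fluorescence at 525 nm excitation, 598 nm emission was recorded immediately and after 30 minutes.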
* = called active by the depositor; [ ] = remark or other dose. The call rests on the fitted dose curve; in most records, active means well fitted curve in the direction sought with a large enough effect; inconclusive means small, poorly fitted or top-dose-only effect, or another doubt; inactive means no such curve, though single readings can be large; an effect the other way counts as inactive or inconclusive. Unless noted, on the % scale 0 is the no-effect control and ±100 the full control effect; potency means the concentration at half of the fitted maximal effect.

How did CCN=C(NCC)SC1CC(=O)N(c2ccc(OCC)cc2)C1=O (configuration not stated) do in these assays?
TrxR1 substrate: 0%; VDR inh: -11%; rTrxR1 inhibitor: 15%; KAT2A inh: -3%; GLS inh: 2%; Sfp PPTase inh: 17%

How did COc1ccc(C(=O)Nc2nnc(C(C)C)s2)cc1OC do in these assays?
TrxR1 substrate: 4%; VDR inh: -11%; rTrxR1 inhibitor: 79µM*; KAT2A inh: 10%; GLS inh: 4%

What do the screens show for `CCCCN(C(=O)COC(=O)c1nc2nc(C)cc(C)n2n1)C1CCS(=O)(=O)C1` (configuration not stated)?
TrxR1 substrate: 5%; VDR inh: -23%; rTrxR1 inhibitor: 29%; KAT2A inh: -7%; GLS inh: 7%

What do the screens show for `CCC(C)C(=O)N1c2ccccc2C(=C2SC(C(=O)OC)=C(C(=O)OC)S2)C(=S)C1(C)C` (configuration not stated)?
TrxR1 substrate: -9%; VDR inh: 11%; rTrxR1 inhibitor: 20%[57.1 µM]; KAT2A inh: -5%; GLS inh: 3%; Sfp PPTase inh: 50µM*

Results for Cc1ccc(C)c(NC(=O)NCc2ccc3c(c2)CCN3C(=O)c2ccccc2)c1 ?
TrxR1 substrate: -5%[57.1 µM]; VDR inh: 4%; rTrxR1 inhibitor: 14%[57.1 µM]; KAT2A inh: -13%; GLS inh: 7%

What do the screens show for `CCC(=O)Nc1ccc(NC(=S)NC(=O)/C=C/c2ccco2)cc1`?
TrxR1 substrate: -3%; VDR inh: 5%; rTrxR1 inhibitor: inconclusive; KAT2A inh: -16%; GLS inh: -5%; Sfp PPTase inh: -2%

Results for Cc1cccc(-c2nc(=S)c3c(n2Cc2ccco2)CCCC3)c1 ?
TrxR1 substrate: 3%; VDR inh: 5%; rTrxR1 inhibitor: inconclusive; KAT2A inh: -4%; GLS inh: 14%; Sfp PPTase inh: 20µM*

Results for CCOC(=O)c1cc(C(=O)OCC)c(=O)[nH]c1C ?
TrxR1 substrate: -2%; VDR inh: 13%; rTrxR1 inhibitor: -8%; KAT2A inh: -3%; GLS inh: 4%; Sfp PPTase inh: inconclusive

How did O=c1[nH]c(CNCc2cccnc2)nc2ccccc12 do in these assays?
TrxR1 substrate: -1%[57.1 µM]; VDR inh: 5%; rTrxR1 inhibitor: 0%[57.1 µM]; KAT2A inh: 3%; GLS inh: 1%; Sfp PPTase inh: 25µM*

What do the screens show for `COc1cc(C(=O)NCC(=O)N/N=C/c2ccccn2)cc(OC)c1OC`?
TrxR1 substrate: 10%[57.1 µM]; VDR inh: 1%; rTrxR1 inhibitor: 12%[57.1 µM]; KAT2A inh: -5%; GLS inh: -3%; Sfp PPTase inh: 45µM*

What do the screens show for `COCCCNC(=O)c1oc2ccc(S(=O)(=O)N3CCOCC3)cc2c1C`?
TrxR1 substrate: -12%[57.1 µM]; VDR inh: -10%; rTrxR1 inhibitor: 20%[57.1 µM]; KAT2A inh: -1%; GLS inh: 2%; Sfp PPTase inh: 13%

Results for S=c1nc(-c2csc3c2CCCC3)[nH][nH]1 ?
TrxR1 substrate: -5%; VDR inh: inconclusive; rTrxR1 inhibitor: -24%; KAT2A inh: -10%; GLS inh: -22%; Sfp PPTase inh: 35µM*

Results for O=C(/C=C/c1cccs1)NC1CCCC1 ?
TrxR1 substrate: -2%; VDR inh: 1%; rTrxR1 inhibitor: 24%; KAT2A inh: -2%; GLS inh: 0%; Sfp PPTase inh: 15%

Results for O=C(O)c1cc2ccccc2cn1 ?
TrxR1 substrate: 6%[57.1 µM]; VDR inh: 4%; rTrxR1 inhibitor: 3%[2.29 µM]; GLS inh: 6%

Results for Cc1cc(N2CCN(C)CC2)nc2ccc(NC(=S)N3CCN(c4ccc(Cl)cc4)CC3)cc12 ?
TrxR1 substrate: 17%; VDR inh: -7%; rTrxR1 inhibitor: 4%; KAT2A inh: -3%; GLS inh: inconclusive; Sfp PPTase inh: 45µM*

What do the screens show for `O=C(/C=C/c1ccco1)NCc1ccc2c(c1)OCO2`?
TrxR1 substrate: 2%; VDR inh: -9%; rTrxR1 inhibitor: 35µM*; KAT2A inh: -6%; GLS inh: 6%; Sfp PPTase inh: inconclusive

Results for CCOC(=O)c1cc2c(N)c(C(=O)c3ccc(Br)cc3)sc2[nH]c1=O ?
TrxR1 substrate: -2%; VDR inh: 6%; rTrxR1 inhibitor: 1%; KAT2A inh: -2%; GLS inh: 5%; Sfp PPTase inh: 28µM*

What do the screens show for `Nc1nc2c(s1)C(=O)CC(c1ccccc1)C2` (configuration not stated)?
TrxR1 substrate: -6%; VDR inh: -3%; rTrxR1 inhibitor: -9%; KAT2A inh: 0%; GLS inh: 3%; Sfp PPTase inh: 45µM*

Results for CN1OC[C@@H]2CN[C@H](c3cccc(-c4cc(Cl)cc(Cl)c4)c3)C[C@@H]21 ?
TrxR1 substrate: -2%; VDR inh: -19%; rTrxR1 inhibitor: -15%; GLS inh: 4%

Results for CCCCCCCCCCCCCCCCCC(=O)OCC(C)O (configuration not stated) ?
VDR inh: -2%; KAT2A inh: 5%; GLS inh: 45%; Sfp PPTase inh: -11%

Results for COc1ccccc1N1C(=O)C(Cl)=C(Nc2ccccc2O)C1=O ?
TrxR1 substrate: 11%[57.1 µM]; VDR inh: inconclusive; rTrxR1 inhibitor: -71%; KAT2A inh: -5%; GLS inh: inconclusive; Sfp PPTase inh: 40µM*

How did O=C1/C(=C\c2cccs2)CCC/C1=C/c1cccs1 do in these assays?
VDR inh: 40µM*; KAT2A inh: inconclusive; GLS inh: -2%; Sfp PPTase inh: -9%

What do the screens show for `Cn1c(=O)c2c([nH]c(=S)n2Cc2ccc(Cl)cc2)n(C)c1=O`?
TrxR1 substrate: -5%; VDR inh: 79µM*; rTrxR1 inhibitor: -10%; KAT2A inh: inconclusive; GLS inh: inconclusive; Sfp PPTase inh: 20µM*

Results for CC(C)(C)c1ccc(COn2c(=O)c(-c3ccco3)[n+]([O-])c3ccccc32)cc1 ?
TrxR1 substrate: -1%; VDR inh: 10%; rTrxR1 inhibitor: -4%; KAT2A inh: -6%; Sfp PPTase inh: 56µM*

How did CCN(CC(=O)Nc1ccc(N2CCOCC2)cc1)Cc1nc2ccccc2c(=O)[nH]1 do in these assays?
TrxR1 substrate: 1%; VDR inh: 15%; rTrxR1 inhibitor: -11%[57.1 µM]; KAT2A inh: -4%; GLS inh: 26%; Sfp PPTase inh: inconclusive

Results for Cc1cc(C)c(S(=O)(=O)Nc2ccc[nH]c2=O)c(C)c1 ?
TrxR1 substrate: 4%[57.1 µM]; VDR inh: 10%; rTrxR1 inhibitor: 18%; KAT2A inh: -4%; GLS inh: 25%; Sfp PPTase inh: 50µM*
